# According to article PMC7010328:
# How the values were obtained:
# [1] = target: Nucleosome assembly protein 1-like 1 (UniProt P55209); experiment: cross-link between two proteins; cross-linking mass spectrometry
# [2] = target: Small ribosomal subunit protein uS11 (UniProt P62263); experiment: as above
# UniProt P55209, sequence (P55209 whole entry): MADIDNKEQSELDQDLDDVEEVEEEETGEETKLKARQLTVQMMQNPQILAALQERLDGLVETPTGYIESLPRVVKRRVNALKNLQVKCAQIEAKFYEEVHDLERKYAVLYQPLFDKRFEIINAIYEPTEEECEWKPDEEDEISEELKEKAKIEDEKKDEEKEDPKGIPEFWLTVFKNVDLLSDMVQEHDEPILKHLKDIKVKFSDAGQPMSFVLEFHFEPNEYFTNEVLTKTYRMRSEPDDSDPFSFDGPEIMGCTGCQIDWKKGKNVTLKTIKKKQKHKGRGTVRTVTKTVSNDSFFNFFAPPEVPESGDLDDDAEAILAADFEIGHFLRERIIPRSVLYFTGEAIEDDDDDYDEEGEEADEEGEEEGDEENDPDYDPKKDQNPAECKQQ
substance,measurement,setting,value
"60 kDa heat shock protein, mitochondrial, P10809",listed as a hit,[1],yes
same,listed as a hit,[2],yes
